# Test results reported in PubChem BioAssay (Tox21).
# A number with no mark means an inactive call. Results filed as inconclusive are left out. Entries that show only a call come without a potency. Activity calls are given as the source filed them. Unless noted, calls follow the shape of the full dose curve.
# Assays:
# [1] = Nuclear factor erythroid 2-related factor 2/antioxidant responsive element (Nrf2/ARE) small molecule agonists: qHTS cell viability counter screen in human keratinocytes (AID 1919968; active = well fitted curve in the direction sought with a large enough effect in the repeat runs; an effect the other way counts as inactive or inconclusive; also: nearly all actives have a fitted effect of over 55% in size)
# In short: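 KeratinoSens HaCaT cells, 1,500/well, preincubated 5 h, then exposed to compounds in DMSO for 23 h at 37 C/5% CO2. Viability read as CellTiter-Fluor fluorescence after 1 h, in the same wells as the ARE-luciferase read.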
# [2] = Nuclear factor erythroid 2-related factor 2/antioxidant responsive element (Nrf2/ARE) small molecule agonists: luciferase reporter gene qHTS assay in human keratinocytes (AID 1919969); also: nearly all actives have a fitted effect of over 35% in size; also: potency is read from the fitted curve at half-maximal effect
# [3] = target: Gonadotropin-releasing hormone receptor (Homo sapiens) (UniProt P30968); assay: Human gonadotropin-releasing hormone receptor (GnRHR) small molecule agonists, calcium flux assay in GnRHR-HEK293 cells (AID 1920063); also: nearly all actives have a fitted effect of over 35% in size
# Gonadotropin-releasing hormone receptor (Homo sapiens), sequence (P30968 whole entry, looked up): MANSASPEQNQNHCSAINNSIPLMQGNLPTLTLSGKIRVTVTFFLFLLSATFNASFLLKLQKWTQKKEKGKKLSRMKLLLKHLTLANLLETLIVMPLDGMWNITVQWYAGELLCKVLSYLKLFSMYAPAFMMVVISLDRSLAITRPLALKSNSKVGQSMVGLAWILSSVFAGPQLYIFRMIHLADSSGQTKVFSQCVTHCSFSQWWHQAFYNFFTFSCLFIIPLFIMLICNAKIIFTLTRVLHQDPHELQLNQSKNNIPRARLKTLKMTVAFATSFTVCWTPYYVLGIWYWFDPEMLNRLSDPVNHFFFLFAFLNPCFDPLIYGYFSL
# In short: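 HEK293 cells stably expressing human GnRHR were dye-loaded for 1 h at 37 C. Compound was added in agonist mode and fluorescence (Ex/Em 480/540) recorded kinetically for 3 min. Fifteen concentrations, triplicates.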
# [4] = target: KiSS-1 receptor (Homo sapiens) (UniProt Q969F8); assay: Human kisspeptin (KISS1R) small molecule agonists, calcium flux assay in KISS1R-HEK293 cells (AID 1920064; active = well fitted curve in the direction sought with a large enough effect in the repeat runs; an effect the other way counts as inactive or inconclusive)
# KiSS-1 receptor (Homo sapiens), sequence (Q969F8 whole entry, looked up): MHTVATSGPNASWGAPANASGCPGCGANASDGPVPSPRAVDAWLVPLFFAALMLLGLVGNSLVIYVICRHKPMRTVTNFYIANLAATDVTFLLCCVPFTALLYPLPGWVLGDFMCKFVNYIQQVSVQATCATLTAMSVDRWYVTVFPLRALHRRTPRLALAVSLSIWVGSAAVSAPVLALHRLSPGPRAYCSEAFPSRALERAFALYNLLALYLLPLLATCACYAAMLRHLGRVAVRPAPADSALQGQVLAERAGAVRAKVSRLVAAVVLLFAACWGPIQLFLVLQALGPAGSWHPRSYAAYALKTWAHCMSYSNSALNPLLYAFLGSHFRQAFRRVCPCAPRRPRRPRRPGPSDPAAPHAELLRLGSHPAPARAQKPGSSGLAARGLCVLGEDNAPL
# In short: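 HEK293 cells stably expressing human KISS1R were loaded with calcium dye for 1 h at 37 C, then given compound; fluorescence (Ex/Em 480/540) was read kinetically for 3 min. Fifteen concentrations, triplicate.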
# [5] = G protein-coupled receptor (GPCR) small molecule agonists, calcium flux assay: HEK293 wild type cell line counter screen (AID 1920065)
# In short: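 Wild-type HEK293 cells plated 18 h, loaded with calcium dye 1 h at 37 C, then compounds added in agonist mode (ATP as positive control). Kinetic fluorescence Ex/Em 480/540 recorded 3 min at 1 sec intervals; 15 concentrations, triplicate.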
# [6] = p53 small molecule agonists, cell-based qHTS assay with human liver microsomes (AID 1963577);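 also: p53 response element beta-lactamase reporter cells with liver microsomes plus NADPH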
# In short: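 p53RE-bla cells; 5 h settle, 37 C/5% CO2; cpd + HLM 0.5 mg/mL + NADPH 0.5 mg/mL (final); 16 h 37 C; LiveBLAzer 2 h RT dark; fluorescence readout.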
# [7] = p53 small molecule agonists, cell-based qHTS assay with rat liver microsomes (AID 1963578)
# In short: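 Rat liver microsome activation: microsomes 0.5 mg/mL, NADPH 0.5 mg/mL final; p53RE-bla cells, 16 h 37 C; LiveBLAzer readout, 2 h RT dark.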
# [8] = p53 small molecule agonists, cell-based qHTS assay with human liver microsomes: qHTS cell viability counter screen (AID 1963579); also: nearly all actives have a fitted effect of over 45% in size
# In short: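 Luminescent CellTiter-Glo read-out, 30 min at room temperature, gauged cytotoxicity in p53RE-bla cells exposed 16 h at 37 C to DMSO-dissolved compounds with metabolic activation by human liver microsomes and NADPH, each 0.5 mg/mL final.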
# [9] = p53 small molecule agonists, cell-based qHTS assay with rat liver microsomes: qHTS cell viability counter screen (AID 1963580); also: nearly all actives have a fitted effect of over 45% in size
# In short: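 p53RE-bla HCT-116 cells were exposed 16 h at 37 C to compounds with rat liver microsomes (0.5 mg/mL) and NADPH (0.5 mg/mL). Viability was measured in the same wells as ATP content by CellTiter-Glo luminescence.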
# [10] = p53 small molecule agonists, cell-based qHTS assay: qHTS cell viability counter screen (AID 1963581); also: nearly all actives have a fitted effect of over 45% in size
# In short: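 p53RE-bla HCT-116 cells, compounds added 5 h after plating and incubated 16 h at 37 C. Cytotoxicity measured in the same wells as intracellular ATP by CellTiter-Glo luminescence after 30 min at room temperature.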
# [11] = p53 small molecule agonists, cell-based qHTS assay (AID 1963582; active = well fitted activation curve with a large enough effect in the signal ratio in the repeat runs, not every such curve was filed as active; the % refers to the signal ratio)
# In short: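 p53RE-bla reporter cells, compounds added in DMSO after 5 h plating, incubated 16 h at 37 C. Beta-lactamase read via 2 h room-temperature LiveBLAzer B/G FRET substrate, fluorescence intensity.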
# [12] = target: 5-hydroxytryptamine receptor 2A (Homo sapiens) (UniProt P28223); assay: 5-hydroxytryptamine receptor 2A (HTR2A) small molecule antagonists, cell-based qHTS assay (AID 1963586); also: nearly all actives have a fitted effect of over 45% in size
# 5-hydroxytryptamine receptor 2A (Homo sapiens), sequence (P28223 whole entry, looked up): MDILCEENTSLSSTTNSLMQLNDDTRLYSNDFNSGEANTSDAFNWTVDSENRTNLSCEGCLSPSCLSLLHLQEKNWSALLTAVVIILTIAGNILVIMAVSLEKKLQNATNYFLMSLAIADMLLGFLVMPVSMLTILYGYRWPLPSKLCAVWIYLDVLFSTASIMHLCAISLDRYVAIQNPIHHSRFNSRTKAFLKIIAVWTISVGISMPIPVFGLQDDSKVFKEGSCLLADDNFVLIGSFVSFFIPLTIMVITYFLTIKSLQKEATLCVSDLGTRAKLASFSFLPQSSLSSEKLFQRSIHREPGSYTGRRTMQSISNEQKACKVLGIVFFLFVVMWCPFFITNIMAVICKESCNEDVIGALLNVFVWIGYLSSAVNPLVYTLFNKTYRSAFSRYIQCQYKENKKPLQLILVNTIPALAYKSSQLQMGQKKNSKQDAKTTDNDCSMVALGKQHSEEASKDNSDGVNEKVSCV
# In short: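 Antagonist-mode intracellular calcium assay: DOI (4 nM) added after 5 min compound pre-incubation at room temperature to dye-loaded HTR2A-CHO cells. Fluorescence followed for 3 min, sampled every second.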
# [13] = target: 5-hydroxytryptamine receptor 2A (Homo sapiens) (UniProt P28223); assay: 5-hydroxytryptamine receptor 2A (HTR2A) small molecule agonists, cell-based qHTS assay (AID 1963587); also: nearly all actives have a fitted effect of over 30% in size
# In short: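 CHO cells stably expressing human HTR2A, plated 18 h, loaded with calcium dye 1 h at 37 C. Agonist mode: compounds added and intracellular calcium fluorescence recorded kinetically for 2 min at 1 sec intervals.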
# [14] = target: Muscarinic acetylcholine receptor M1 (Homo sapiens) (UniProt P11229); assay: Cholinergic receptor muscarinic 1 (CHRM1) small molecule antagonists, cell-based qHTS assay (AID 1963588); also: nearly all actives have a fitted effect of over 40% in size
# Muscarinic acetylcholine receptor M1 (Homo sapiens), sequence (P11229 whole entry, looked up): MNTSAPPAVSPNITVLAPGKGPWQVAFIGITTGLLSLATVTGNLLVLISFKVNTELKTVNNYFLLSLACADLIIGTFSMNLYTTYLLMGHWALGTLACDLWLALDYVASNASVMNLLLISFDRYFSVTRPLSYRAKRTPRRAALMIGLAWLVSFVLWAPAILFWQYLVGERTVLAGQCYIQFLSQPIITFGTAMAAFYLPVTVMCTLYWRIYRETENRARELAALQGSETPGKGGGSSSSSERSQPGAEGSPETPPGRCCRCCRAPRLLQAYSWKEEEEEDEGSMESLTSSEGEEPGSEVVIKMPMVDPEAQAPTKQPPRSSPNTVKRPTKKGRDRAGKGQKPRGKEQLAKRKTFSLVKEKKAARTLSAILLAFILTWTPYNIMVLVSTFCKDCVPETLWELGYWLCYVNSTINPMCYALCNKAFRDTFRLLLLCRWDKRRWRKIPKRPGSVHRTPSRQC
# In short: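 CHRM1-CHO calcium-flux assay, antagonist mode. Cells were seeded 18 h, dye-loaded 1 h at 37 C and given compound for 5 min at RT, then acetylcholine was added at 50nM. FDSS fluorescence was read 3 min; 15 concentrations, three runs.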
# [15] = target: Muscarinic acetylcholine receptor M1 (Homo sapiens) (UniProt P11229); assay: Cholinergic receptor muscarinic 1 (CHRM1) small molecule agonists, cell-based qHTS assay (AID 1963589); also: nearly all actives have a fitted effect of over 35% in size
# In short: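 CHO cells stably expressing human CHRM1 were loaded with calcium dye for 1 h at 37 C, then compound was added in agonist mode. Intracellular calcium fluorescence was followed kinetically at 1 s intervals. Fifteen concentrations were tested in three independent runs.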
# [16] = cAMP Responsive Elements (CRE) small molecule agonists, cell-based qHTS assay (AID 1963590)
# In short: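 CRE-bla HEK 293T cells, 2,000/well in DMEM with 10% dialyzed FBS and 25 mM HEPES, pre-incubated 18 h at 37 C, then exposed to compound 3 h at 37 C. Beta-lactamase reporter read with LiveBLAzer B/G FRET substrate after 2 h at room temperature.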
# [17] = cAMP Responsive Elements (CRE) small molecule antagonists, cell-based qHTS assay (AID 1963591; active = well fitted inhibition curve with a large enough effect in the signal ratio in the repeat runs, not every such curve was filed as active; the % refers to the signal ratio)
# In short: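 CRE-bla HEK293T cells plated 18 h, then given compound plus NKH477 at 0.25 uM final for 3 h at 37C. Beta-lactamase reporter read with LiveBLAzer B/G FRET substrate after 2 h at room temperature.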
# [18] = target: Beta-2 adrenergic receptor (Homo sapiens) (UniProt P07550); assay: Adrenergic beta2 receptor (ADRB2) small molecule antagonists, cell-based qHTS assay (AID 1963592); also: series mostly up to about 92 µM; nearly all actives have a fitted effect of over 50% in size
# Beta-2 adrenergic receptor (Homo sapiens), sequence (P07550 whole entry, looked up): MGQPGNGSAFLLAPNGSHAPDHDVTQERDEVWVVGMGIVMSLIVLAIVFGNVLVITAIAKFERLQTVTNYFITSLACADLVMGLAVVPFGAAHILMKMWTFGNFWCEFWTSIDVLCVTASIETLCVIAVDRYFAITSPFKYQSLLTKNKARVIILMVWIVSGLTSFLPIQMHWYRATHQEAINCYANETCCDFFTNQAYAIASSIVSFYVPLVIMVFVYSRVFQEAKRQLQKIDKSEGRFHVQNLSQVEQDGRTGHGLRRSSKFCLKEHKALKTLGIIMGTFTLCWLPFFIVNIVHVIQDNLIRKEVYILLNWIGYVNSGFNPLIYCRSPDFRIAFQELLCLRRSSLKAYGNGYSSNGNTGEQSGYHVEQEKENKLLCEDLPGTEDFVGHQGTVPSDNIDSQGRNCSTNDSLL
# In short: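 Cells (CHO, stable ADRB2 overexpression) incubated 18-20hr at 37C; compounds added from DMSO; agonist mix (1nM isoproterenol, 100uM IBMX, 25uM Ro-20-1724) added; 0.5hr RT; d2-cAMP and anti-cAMP-cryptate added; 1hr RT; 665/615 nm read.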
# [19] = target: Beta-2 adrenergic receptor (Homo sapiens) (UniProt P07550); assay: Adrenergic beta2 receptor (ADRB2) small molecule agonists, cell-based qHTS assay (AID 1963593);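 also: CHO cells stably overexpressing human ADRB2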
# In short: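 CHO cells stably over-expressing ADRB2 were plated overnight at 37C, then dosed with compounds plus a stimulation mix containing 100uM IBMX and 25uM Ro-20-1724 for 0.5hr at room temperature. cAMP was measured by HTRF competition, 1hr.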
# [20] = target: D(2) dopamine receptor (Homo sapiens) (UniProt P14416); assay: Dopamine D2 receptor (DRD2) small molecule agonists, cell-based qHTS assay (AID 1963594); also: nearly all actives have a fitted effect of over 35% in size
# D(2) dopamine receptor (Homo sapiens), sequence (P14416 whole entry, looked up): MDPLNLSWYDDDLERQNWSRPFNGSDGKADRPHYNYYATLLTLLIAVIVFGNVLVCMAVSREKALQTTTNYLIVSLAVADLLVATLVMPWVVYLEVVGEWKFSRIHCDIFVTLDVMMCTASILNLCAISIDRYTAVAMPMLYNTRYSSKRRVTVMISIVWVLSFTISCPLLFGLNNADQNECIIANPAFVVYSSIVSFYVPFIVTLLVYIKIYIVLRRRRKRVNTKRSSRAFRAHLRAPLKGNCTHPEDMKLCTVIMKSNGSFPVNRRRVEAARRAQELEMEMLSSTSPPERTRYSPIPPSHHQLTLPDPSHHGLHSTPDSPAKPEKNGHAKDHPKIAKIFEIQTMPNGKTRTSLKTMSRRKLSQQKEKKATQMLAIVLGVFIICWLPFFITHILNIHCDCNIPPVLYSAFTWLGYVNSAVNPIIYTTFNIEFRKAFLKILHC
# In short: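 HEK293 cells stably expressing human DRD2, pre-treated with PDE inhibitor Ro20-1724 (0.1 mM final) and compound 10 min at room temperature, then stimulated with NKH477 (200nM […]) for 30 min. cAMP read by HTRF (665/620 nm).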
structure (smiles),measurement,setting,value
CC1CC(OC(=O)c2ccccc2O)CC(C)(C)C1 (centres undefined),Potency,[1],inactive
same,Potency,[2],61.1 µM (active)
same,Potency,[3],inactive
same,Potency,[4],inactive
same,Potency,[5],inactive
same,Potency,[6],inactive
same,Potency,[7],inactive
same,Potency,[8],inactive
same,Potency,[9],inactive
same,Potency,[10],inactive
same,Potency,[11],inactive
same,Potency,[12],inactive
same,Potency,[13],inactive
same,Potency,[14],inactive
same,Potency,[15],inactive
same,Potency,[16],inactive
same,Potency,[17],inactive
same,Potency,[18],inactive
same,Potency,[19],inactive
same,Potency,[20],inactive
Cc1cccc(C)c1NC(=O)CC12CCCN1CCC2,Potency,[1],inactive
same,Potency,[2],inactive
same,Potency,[3],inactive
same,Potency,[4],inactive
same,Potency,[5],inactive
same,Potency,[6],inactive
same,Potency,[7],inactive
same,Potency,[8],inactive
same,Potency,[9],inactive
same,Potency,[10],inactive
same,Potency,[11],inactive
same,Potency,[12],inactive
same,Potency,[13],inactive
same,Potency,[14],inactive
same,Potency,[15],inactive
same,Potency,[16],inactive
same,Potency,[17],inactive
same,Potency,[18],inactive
same,Potency,[19],inactive
same,Potency,[20],inactive
CC1=CC[C@@]23C[C@@H]1C(C)(C)[C@@H]2CC[C@H]3C,Potency,[1],inactive
same,Potency,[2],inactive
same,Potency,[3],inactive
same,Potency,[4],inactive
same,Potency,[5],inactive
same,Potency,[6],inactive
same,Potency,[7],inactive
same,Potency,[8],inactive
same,Potency,[9],inactive
same,Potency,[10],inactive
same,Potency,[11],inactive
same,Potency,[12],inactive
same,Potency,[13],inactive
same,Potency,[14],inactive
same,Potency,[15],inactive
same,Potency,[16],inactive
same,Potency,[17],inactive
same,Potency,[18],inactive
same,Potency,[19],inactive
same,Potency,[20],inactive
OCC(O)CN1CCN(c2ccccc2)CC1 (centres undefined),Potency,[1],inactive
same,Potency,[2],inactive
same,Potency,[3],inactive
same,Potency,[4],inactive
same,Potency,[5],inactive
same,Potency,[6],inactive
same,Potency,[7],inactive
same,Potency,[8],inactive
same,Potency,[9],inactive
same,Potency,[10],inactive
same,Potency,[11],inactive
same,Potency,[12],inactive
same,Potency,[13],inactive
same,Potency,[14],inactive
same,Potency,[15],inactive
same,Potency,[16],inactive
same,Potency,[17],inactive
same,Potency,[18],inactive
same,Potency,[19],inactive
O=C(O)c1cccc(Cl)c1Cl,Potency,[1],inactive
same,Potency,[2],inactive
same,Potency,[3],inactive
same,Potency,[4],inactive
same,Potency,[5],inactive
same,Potency,[6],inactive
same,Potency,[7],inactive
same,Potency,[8],inactive
same,Potency,[9],inactive
same,Potency,[10],inactive
same,Potency,[11],inactive
same,Potency,[12],inactive
same,Potency,[13],inactive
same,Potency,[14],inactive
same,Potency,[15],inactive
same,Potency,[16],inactive
same,Potency,[17],inactive
same,Potency,[18],inactive
same,Potency,[19],inactive
same,Potency,[20],inactive
NC(=O)C1CO1 (centres undefined),Potency,[1],inactive
same,Potency,[2],inactive
same,Potency,[3],inactive
same,Potency,[4],inactive
same,Potency,[5],inactive
same,Potency,[6],inactive
same,Potency,[7],inactive
same,Potency,[8],inactive
same,Potency,[9],inactive
same,Potency,[10],inactive
same,Potency,[11],inactive
same,Potency,[12],inactive
same,Potency,[13],inactive
same,Potency,[14],inactive
same,Potency,[15],inactive
same,Potency,[16],inactive
same,Potency,[17],inactive
same,Potency,[18],inactive
same,Potency,[19],inactive
same,Potency,[20],inactive
CCCCCCCC/C=C\CCCCCCCC(=O)OCCCC,"activity change, negative = cytotoxicity",[1],4.3% [at 19 µM]
same,"activity, positive = activation",[2],8.08% [at 19 µM]
same,activity change,[3],"1.13% [at 11.8 µM, stronger effect = higher value]"
same,activation,[4],1.04% [at 15.8 µM]
same,activation,[5],0.0792% [at 11.8 µM]
same,activation,[6],-3.86% [at 13.5 µM]
same,activation,[7],-0.57% [at 13.6 µM]
same,"activity change, negative = cytotoxicity",[8],0.909% [at 13.5 µM]
same,"activity change, negative = cytotoxicity",[9],7.39% [at 13.5 µM]
same,"activity change, negative = cytotoxicity",[10],6.46% [at 13.5 µM]
same,activation,[11],-0.177% [at 13.5 µM]
same,"activity, negative = inhibition",[12],-6.13% [at 12.7 µM]
same,activation,[13],5.55% [at 15.9 µM]
same,"activity, negative = inhibition",[14],5.7% [at 12.6 µM]
same,activation,[15],-0.0084% [at 15.8 µM]
same,activation,[16],0.955% [at 19 µM]
same,"activity change, negative = inhibition",[17],-13.9% [at 18.9 µM]
same,"activity change, negative = inhibition",[18],-2.11% [at 19 µM]
same,activation,[19],25.8% [at 19 µM]
same,activation,[20],-5.29% [at 19 µM]
